# This is a sample that favours compounds with a hit; in the whole collection about 15% have one here.
# ELG1 DNA repair – inhibitors of ELG1-dependent DNA repair in HEK293T cells; AID 504467; Potency, µM (highest dose often 46.1 µM), for inactives: at the highest dose activity change, negative = inhibition, most hits filed as inhibitors; hit rate 2.3% among 330,000; HEK293T ELG1-luciferase reporter, luminescence, 16 h; DNA damage induced by 5-fluorouridine; note: nearly all actives have a fitted effect of over 55% in size
#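 HEK293T cells expressing luciferase-tagged ELG1 (2,000/well) received 5-Fluorouridine plus compound or DMSO for 16 hr at 37 °C. Luciferase was read by ONE-Glo luminescence after 30 min at room temperature.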
# RORg inh – ROR gamma (mouse) transcription inhibition. AID 2551. Potency, µM (series often up to 53.6 µM), without a hit: at the highest dose activity change, negative = inhibition, usual class: inhibitors. hit rate 5.4% among 310,000. P51450. Drosophila S2 Gal4-RORgamma UAS-luciferase reporter, 20 h; note: nearly all actives have a fitted effect of over 60% in size
# Target sequence (P51450 whole entry, looked up, the tested form may be a part): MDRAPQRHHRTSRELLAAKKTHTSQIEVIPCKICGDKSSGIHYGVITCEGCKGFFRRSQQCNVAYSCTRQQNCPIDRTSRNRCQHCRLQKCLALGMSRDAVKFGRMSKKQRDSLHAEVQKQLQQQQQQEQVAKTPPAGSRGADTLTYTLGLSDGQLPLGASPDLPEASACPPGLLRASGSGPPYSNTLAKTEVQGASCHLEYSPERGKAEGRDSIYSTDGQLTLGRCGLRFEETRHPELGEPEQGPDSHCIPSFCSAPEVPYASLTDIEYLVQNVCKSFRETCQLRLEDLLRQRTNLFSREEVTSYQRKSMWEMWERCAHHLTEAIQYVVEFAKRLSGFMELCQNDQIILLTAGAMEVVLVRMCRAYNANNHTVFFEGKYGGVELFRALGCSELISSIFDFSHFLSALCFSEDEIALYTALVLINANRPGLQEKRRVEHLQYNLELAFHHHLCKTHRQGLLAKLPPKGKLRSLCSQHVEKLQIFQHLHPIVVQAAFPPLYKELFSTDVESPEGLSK
#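 Drosophila S2 cells stably expressing Gal4-DBD/mouse RORγ fusion under metallothionein promoter plus UAS-luciferase; compound 1 h, then 700 uM CuSO4 induction for 20 h at ambient temperature; inhibition read as reduced luminescence.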
# TDP1 cell CPT – growth inhibition of DT40 Tdp1-/-;hTDP1 cells with camptothecin (screen for TDP1 inhibitors). chicken DT40 Tdp1-/-;hTDP1 cells + 20 nM CPT, ATP luminescence, 48 h. Potency, µM (top dose mostly 46.2 µM), for the others: at the top dose activity change, negative = growth inhibition, actives largely listed as inhibitors. hit rate 12% among 420,000. AID 686979; note: nearly all actives have a fitted effect of over 55% in size
#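 Chicken DT40 Tdp1-/- cells complemented with human TDP1, 400 cells/well, exposed to compounds plus 20 nM camptothecin for at least 48 h at 37 C; viability read as ATP content by CellTiter-Glo luminescence.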
# TDP1 cell noCPT – qHTS for Inhibitors of human tyrosyl-DNA phosphodiesterase 1 (TDP1): qHTS in cells in absence of CPT. DT40 Tdp1-/- hTDP1 cells, no CPT, ATP luminescence, 48 h. Potency, µM (doses to about 46.2 µM), inactives show top-dose activity change, negative = growth inhibition, usual class: inhibitors. hit rate 15% among 420,000. AID 686978, 2013; note: nearly all actives have a fitted effect of over 55% in size
#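 Cells were dispensed at 400 per well, compounds added by pin tool, plates incubated ≥48 hr at 37 °C, then CellTiter-Glo added for 30 min at room temperature before luminescence reading. Line: DT40 Tdp1-/- complemented with hTDP1; camptothecin omitted.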
# ALOX12 inh – inhibitors of human 12S-lipoxygenase ALOX12; P18054; purified 12hLO, xylenol orange hydroperoxide absorbance; Potency, µM (doses to about 108 µM), for the others: at the highest dose activity change, negative = inhibition, most hits filed as inhibitors; hit rate 1.1% among 580,000
#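 Purified human 12hLO at 150 nM in 25 mM Hepes, 0.01% Triton X-100, pH 7.0, preincubated 15 min at room temperature with compound. Reaction started with 40 uM arachidonic acid, 30 min at room temperature. Hydroperoxide measured by Fe-xylenol orange, 573/405 nm absorbance ratio.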
# VP16 counter – counter-screen for ROR gamma inhibitors: Gal4-VP16 reporter; Drosophila S2 Gal4-VP16 UAS-luciferase, luminescence, 20 h; Potency, µM (highest dose often 53.6 µM), for inactives: at the highest dose activity, negative = inhibition, most hits filed as inhibitors; hit rate 3.5% among 310,000;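 note: Gal4-VP16 expression switched on by copper sulfate through the metallothionein promoter; nearly all actives have a fitted effect of over 50% in size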
# * marks the source's active call; other numbers are inactive results; u = inconclusive; x = not tested or not shown; [ ] = another dose, or the depositor's remark. Calls come from the whole dose curve; as a rule, active = well fitted curve in the direction sought with a large enough effect; inconclusive = small, poorly fitted or top-dose-only effect, or another doubt; inactive = no such curve, though single readings can be large; an effect the other way counts as inactive or inconclusive. % is set by controls: 0 for no effect and ±100 for the full control effect; potency is the fitted concentration of half-maximal effect.
SMILES,ELG1 DNA repair,RORg inh,TDP1 cell CPT,TDP1 cell noCPT,ALOX12 inh,VP16 counter
Cc1ccc2[nH]c(=O)c(CN(CCCN3CCOCC3)C(=O)Nc3ccc(Cl)cc3)cc2c1,-8%,6%,15µM*,16µM*,34%,-3%
O=C(NCCc1ccc(Cl)cc1)c1nc(-c2ccc(Cl)cc2)c2ccccn12,x,x,x,x,16%,x
O=C(NCCc1ccccc1)C1CCC(CNS(=O)(=O)c2cccc3cccnc23)CC1 (configuration not stated),10%,26%,16µM*,23µM*,0%,-3%
CC(C)(C)OC(=O)CC(S(=O)(=O)c1ccccc1)S(=O)(=O)c1ccccc1,x,x,1.3µM*,0.92µM*,-1%,x
Cc1cc(N(C)C)c(C)cc1/C=C/c1ccnc2ccccc12,x,x,0.79µM*,0.56µM*,x,x
C#CCNC(=O)C1CN(c2ccc(F)cc2)C(=O)N1 (configuration not stated),x,x,x,x,10%[176 µM],x
NNC(=O)c1cc2ccccc2cc1NS(=O)(=O)c1ccccc1,-2%,20µM*,3%,7%,1%,u
CCC(=O)NC(=S)NNC(=O)c1ccc(NC(=O)c2ccccc2)cc1,-18%,u,5.8µM*,7.3µM*,-3%,0%
Cc1cc(C)c(NC(=O)CSc2nnc(C)n2C)c(Cl)c1,x,x,x,x,13%,x
N=C1/C(=C/c2cccn2Cc2ccc(Cl)cc2)C(=O)N=C2SC=CN12,-19%,4µM*,-13%,u,-19%,5µM*
Cc1ccc(CN2C(=O)C(C)Nc3ncnc(N4CCN(c5ccccn5)CC4)c32)cc1 (configuration not stated),u,x,u,18µM*,-15%,x
Cc1cc(C(=O)Nc2ccc([C@H]3OCC(=O)N(C)[C@@H]3CO)cc2)no1,x,x,x,x,36%[176 µM],x
O=C(c1ccc2c(c1)N(Cc1cccc(Cl)c1)C(=O)c1ccccc1S2(=O)=O)N1CCc2ccccc21,x,x,2.1µM*,1.6µM*,-10%,x
C=CC#CC1(O)CC(C)[N+](C)(C)CC1C (configuration not stated),15%,-5%,u,u,35µM*,-3%
COc1cc(OC)cc(C(=O)Nc2ccc(-c3nc4ccccc4o3)cc2)c1,u,7%,16µM*,16µM*,0%,3%
C=CCn1c(O)c(N=NC(=S)Nc2cccc(OC)c2)c2ccccc21,16%,0.79µM*,3.3µM*,2.9µM*,8%,2.5µM*
CC1CCc2c(sc(NC(=O)COC(=O)c3ccc(NC(=O)CC#N)cc3)c2C#N)C1 (configuration not stated),25%,x,19%,-17%,-4%,x
COC(=O)c1ccc(Cn2c(=O)cc(C(F)(F)F)c3c(C)nn(C)c32)cc1,x,x,u,15µM*,-25%,x
COc1ccc(Oc2nc3c(C)cccn3c(=O)c2/C=C(\C#N)C(N)=O)cc1,-1%,4%,u,1.8µM*,0%,-10%
CCc1ccc(N2C(=O)Cc3c2nc(N)c(C#N)c3N)cc1,u,37%,-11%,-2%,-26%,11%
COc1cccc(C(=O)N2CCc3nc(-c4ccccc4)nc(-c4ccc(Cl)cc4)c3C2)c1,x,x,x,x,5%,x
O=C(c1ccccc1NS(=O)(=O)c1ccc([N+](=O)[O-])cc1[N+](=O)[O-])N1O[C@@H]2C=C[C@H]1C2,u,x,9.2µM*,9.2µM*,-16%,x
CCOc1ccc(Cn2c3ccc(OC)cc3c3nc4ccccc4nc32)cc1OC,1%,13µM*,-42%,u,23%,u
O=C(O)CSc1nnc(-c2ccc(O)cc2)o1,x,x,x,x,-22%,x
Cc1ccccc1NC(=O)c1cc(C(=O)c2cc(Cl)ccc2O)cn(-c2ccccc2C)c1=O,21µM*,u,13µM*,23µM*,-13%,-27%
SMILES,ELG1 DNA repair,RORg inh,TDP1 cell CPT,TDP1 cell noCPT,ALOX12 inh,VP16 counter
Cn1cc(C(=O)N2CCN(Cc3cccc4ccccc34)CC2)c(-c2ccc3c(c2)OCCCO3)n1,x,x,x,x,11%,x
CCOC(=O)c1[nH]c(Cc2[nH]c(C(=O)OCC)c(C)c2CCC(=O)OC)c(CCC(=O)OC)c1C,18µM*,17%,u,u,u,3%
O=C(Nc1ccccc1)C1=C[C@@H](c2ccc(Br)cc2)C[C@@H](OCCCCO)O1,u,u,u,u,u,7.1µM*
COCCN1CCOC[C@H]2CCN(C(=O)c3ccco3)C[C@H]21,x,x,x,x,37%,x
Cc1ccccc1Nc1nc(Cl)nc(NC(C)(C)C)n1,x,x,-21%,-28%,9%,x
Cc1nc2cc(NC(=O)CN(C)C(=O)c3ccco3)ccc2o1,x,x,x,x,10%,x
CCc1ccc(C2=NN(C(=O)Cc3ccc(OC)cc3)C(O)(C(F)(F)F)C2)cc1 (configuration not stated),x,x,x,x,-24%,x
O=C(N/N=C/c1cccc2cccnc12)c1ccccc1O,u,0.35µM*,5.2µM*,4.1µM*,0%,0.79µM*
CC1CCN(S(=O)(=O)c2ccc3ncn(CC(=O)Nc4ccccc4C(F)(F)F)c(=O)c3c2)CC1,x,x,21µM*,u,-6%,x
Cn1cc(C2c3nccn3CCCN2C(=O)c2ncccc2F)cn1 (configuration not stated),x,x,x,x,11%,x
Cc1ccccc1Cn1cc(-c2ccncc2)cc1C(=O)N(C)Cc1ccco1,x,x,x,x,23%,x
CCOC(=O)N1CCc2c(sc3nc(SC(C)C)n(N)c(=O)c23)C1,u,u,9.2µM*,23µM*,2%,u
COc1ccc(CCN2C(=O)c3[nH]nc(-c4ccccc4O)c3C2c2ccc(OC)c(OC)c2)cc1 (configuration not stated),x,x,-119%,u,2%,x
COc1ccc(NC(=O)C2(C)CCN2Cc2cccc(OC)c2OC)cc1OC (configuration not stated),x,x,u,16µM*,3%,x
CCN(Cc1ccccc1)S(=O)(=O)c1ccc(C(=O)N(CCCN(C)C)c2nc3cc(OC)ccc3s2)cc1,u,x,u,23µM*,u,x
O=C(c1cccs1)N(C1CCCCC1)C1CCCCC1,x,x,x,x,-6%,x
Cn1nc(-c2ccc(Cl)cc2)c2cc(C(=O)NCCCN3CCCC3)sc21,u,-24%,u,23µM*,-10%,-23%
